Source: PubChem BioAssay
The list is not random: actives were taken first. Their share in the collection is about 1.5%.
EBV gp42 block: inhibitors of Epstein-Barr virus glycoprotein 42. Q1HVG2. inhibition, % (tested at 21.74 µM). 0.42% of 220,000 active. Fluorescence polarization binding assay, mP read-out; in the data active means inhibition above about 50%
Target sequence (Q1HVG2 whole entry, looked up): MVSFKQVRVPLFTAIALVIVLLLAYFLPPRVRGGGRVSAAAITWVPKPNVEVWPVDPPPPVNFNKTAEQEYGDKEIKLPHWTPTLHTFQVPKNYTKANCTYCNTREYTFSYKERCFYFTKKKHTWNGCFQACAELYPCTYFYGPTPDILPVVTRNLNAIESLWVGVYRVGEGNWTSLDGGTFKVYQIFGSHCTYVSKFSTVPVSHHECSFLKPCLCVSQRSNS
eLon inh: E. coli protease La inhibition. P0A9M0. purified E. coli Lon protease, fluorescence polarization. inhibition, % at 7.94 µM. 0.42% of 360,000 active. AID 602123; in the data active means inhibition above about 13%, passing the limit was not always enough;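 further: 0% = enzyme with probe and DMSO and 100% = no enzyme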
GLD-1 TGE inh: GLD-1-TGE RNA interaction inhibition (C. elegans); 0.44% of 320,000 active; inhibition, % at 5.96 µM; purified GLD-1 + fluorescein TGE RNA, fluorescence polarization; AID 2280; Q17339;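 active means percent inhibition above a per-plate cutoff, the plate mean of test compounds plus 3 SD, cut at about 30% in these data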;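 further: 0% = DMSO wells with GLD-1 and probe and 100% = wells lacking GLD-1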
MEX-5 binding: C. elegans MEX-5 TCR-2 RNA binding activity | Q9XUB2 | MEX-5/FITC-TCR2 RNA binding, fluorescence polarization; hits give low values | activity score (negative = inhibition of binding), % at 10 µM | 0.38% of 300,000 active | AID 1832;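 active means inhibition past about -25% in most replicates, and total fluorescence under double the plate's negative control median, limit read from the data; inconclusive means replicates evenly split on the limit, or fluorescence at least double controls; inactive means too little inhibition in most replicates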;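 further: 0% = DMSO and -100% = 5 µM competing unlabeled TCR2 RNA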
MCL1 BIM primary: disrupts human MCL1 binding to BIM-BH3 peptide. Q07820. GST-MCL1 / FITC-Bim-BH3 fluorescence polarization. inhibition, % at 10.9 µM. 0.68% of 320,000 active. AID 2057;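 active means inhibition above the mean inhibition of all tested compounds plus 3 SD, set per campaign, cut at about 40% in these data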;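 further: 0% = DMSO wells and 100% = unlabeled Bim-BH3 peptide control; higher means more loss of mP so more displacement of Bim peptide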
Target sequence (Q07820 whole entry, looked up): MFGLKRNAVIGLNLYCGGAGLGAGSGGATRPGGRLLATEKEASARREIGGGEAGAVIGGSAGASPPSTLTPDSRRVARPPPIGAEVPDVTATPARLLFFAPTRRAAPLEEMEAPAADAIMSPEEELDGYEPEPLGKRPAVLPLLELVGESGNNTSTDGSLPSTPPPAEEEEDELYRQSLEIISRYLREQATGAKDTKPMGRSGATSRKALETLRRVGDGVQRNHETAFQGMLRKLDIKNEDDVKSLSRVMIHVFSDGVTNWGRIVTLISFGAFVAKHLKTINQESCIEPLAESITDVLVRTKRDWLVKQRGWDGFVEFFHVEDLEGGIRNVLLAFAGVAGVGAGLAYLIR
BCLXL inh: blocks human Bcl-xL binding to Bim BH3 peptide; Q07817; GST-Bcl-xL / FITC-Bim BH3 peptide fluorescence polarization; inhibition, % at 10.9 µM; 0.7% of 320,000 active;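 active means inhibition above the mean of all tested compounds plus 3 SD, cutoff set per campaign, cut at about 30% in these data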;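 further: 0% = DMSO wells and 100% = unlabeled Bim-BH3 peptide competitor; inhibitors lower millipolarization by displacing the labeled peptide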
BCLXL inh confirm: counter-screen for MCL1 inhibitors: confirmation of human Bcl-xL inhibitors. shares compounds with MCL1 BIM primary. 54% of 1,700 active. GST-Bcl-xL / FITC-Bim BH3 peptide FP binding. inhibition, % at 10.9 µM. AID 2166;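 active means inhibition above a cutoff equal to the mean inhibition of all tested compounds plus 3 SD, cut at about 30% in these data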;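 further: 0% = DMSO wells and 100% = unlabeled Bim BH3 control peptide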
MCL1 BIM confirm: MCL1-BIM-BH3 interaction inhibition, confirmation; shares compounds with MCL1 BIM primary; GST-MCL1 / FITC-Bim-BH3 fluorescence polarization; inhibition, % at 10.9 µM; 61% of 1,700 active; AID 2168;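 active means inhibition above the average of all tested compounds plus 3 SD, cut at about 40% in these data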;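 further: 0% = DMSO wells and 100% = unlabeled Bim-BH3 control peptide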
Active calls of the source: *; ? = inconclusive; / = no result given.

SMILES	EBV gp42 block	eLon inh	GLD-1 TGE inh	MEX-5 binding	MCL1 BIM primary	BCLXL inh	BCLXL inh confirm	MCL1 BIM confirm
CCCCOc1ccc(C(=O)N2CCN(CC(=O)Nc3ccc(C)cc3)CC2)cc1OC	/	-4	0	1	5	3	/	/
CCOC(=O)C1CCN(C(=O)C(=O)c2cn(CC(=O)N3CCCCCC3)c3ccccc23)CC1	/	14	10	-1	3	11	/	/
CCCCNC1=CC(=O)C(=O)c2ccccc21	-15	-7	1	0	-1	5	/	/
CN(C)C(=O)N1CCN(C(=O)N2CCOCC2)CC1	-16	-7	101*	1	139*	158*	3	7
CCOC(=O)C1CCN(c2nc3cc(OC)ccc3cc2C#N)CC1	-6	-7	13	-1	9	24	/	/
COc1cccc(C(=O)/C=C/Nc2cccc(O)c2)c1	-14	13	14	0	94*	86*	17	22
O=C1CCCC(O)=C1N=Nc1ccc(C(=O)O)cc1	4	-2	-2	-26*	41*	8	4	9
O=C(Nc1cccc(S(=O)(=O)NC2=NCCC2)c1)c1cc(-c2ccco2)nc2ccccc12	82*	-1	7	-2	94*	27	18	74*
CN(C(=O)c1ccccc1C(=O)OCC(=O)c1ccccc1)c1ccccc1	/	12	-1	/	-4	6	/	/
COc1ccc(NC(=O)c2ccc(Cl)nc2)cc1S(=O)(=O)N1CCOCC1	/	-6	2	/	10	4	/	/
CC(CS(=O)(=O)c1cccc2cccnc12)N1CCCCC1 (stereo unspecified)	-11	7	40*	-15	65*	62*	33*	42*
CCc1nc2c(OCc3ccc(Cl)cc3Cl)cccn2c1N(C)C(=O)CC(C)C	/	7	/	/	/	/	/	/
CCSc1nnc(Cc2cc(=O)[nH]c(=O)[nH]2)n1-c1ccc(Cl)cc1	-21	13	15	1	4	10	/	/
Cc1cc(C(=O)O)ccc1-c1ccc(/C=C2\SC(=O)N(CC(=O)Nc3ccc4c(c3)OCO4)C2=O)o1	/	6	/	/	/	/	/	/
COc1ccc(C(C(=O)NCC2CCCO2)N(C(=O)Cn2nnc3ccccc32)c2ccccc2C(C)=O)cc1OC (stereo unspecified)	/	-15	1	0	0	4	/	/
O=C(O)c1c2c(nc3ccccc13)/C(=C/c1ccc(O)cc1)CC2	1	2	10	-30*	54*	36*	34*	54*
Cc1[nH][nH]c(=O)c1C(c1ccccc1[N+](=O)[O-])C(C#N)C#N (stereo unspecified)	2	-6	2	2	8	12	/	/
CCNC(=O)C1(C)CCCN(C(=O)/C=C/c2ccccc2)C1 (stereo unspecified)	/	1	/	/	/	/	/	/
N#CC1=C(N)C(C#N)(C#N)C(c2ccc[nH]2)C2CCCC=C12 (stereo unspecified)	8	8	77*	-18	72*	67*	39*	27
CC(C)Sc1nc2ccccc2c(=O)[nH]1	-2	-19	-1	0	-1	0	/	/
CC1=C/C(=C/N(C)c2ccccc2)C(=O)S1	6	-5	11	-9	41*	29	27	26
O=C(/C=C1\NC2(CCCC2)Cc2ccccc21)C(=O)N/N=C/c1ccc(O)c(O)c1	2	6	-5	-4	42*	4	31*	43*
N#CC1(C#N)C(c2ccccc2)OC23CCCCCC2C1(C#N)C(=N)O3 (stereo unspecified)	-1	9	21	-9	48*	36*	78*	101*
COc1ccccc1CNC(=O)CCc1nnc2ccc(NCCCN3CCCC3=O)nn12	/	6	0	0	4	4	/	/
CCN(CC)c1ncnc2c1cnn2Cc1ccc(C)cc1	/	5	-6	-2	45*	3	8	9
SMILES	EBV gp42 block	eLon inh	GLD-1 TGE inh	MEX-5 binding	MCL1 BIM primary	BCLXL inh	BCLXL inh confirm	MCL1 BIM confirm
O=C1/C(=C/c2cccc(Cl)c2)CSc2sccc21	-5	-3	3	2	56*	6	9	5
CCC1Cc2c(nc(N)c3c(N)nc(N4CCOCC4)c(C#N)c23)O1 (stereo unspecified)	-17	5	6	0	0	6	/	/
O=C(CN1C(=O)c2ccccc2C1=O)N1CCN=C1c1ccccc1	-4	3	-2	1	1	-3	/	/
O=C(CSc1nc2ccccc2s1)Nc1cc(S(=O)(=O)N2CCOCC2)ccc1O	-17	9	3	-3	43*	16	23	49*
Cn1c(=O)[nH]c2cc(Cl)cnc21	63*	5	44*	-32*	73*	65*	59*	69*
Cc1cccc(-n2c(O)c(C=Nc3cccc(O)c3)c3ccccc3c2=O)n1	-1	-5	5	-1	5	6	/	/
CCCCCCCCN1C(=O)[C@H](CC(=O)NCC2CCCCC2)C[C@@]2(C(=O)OC)CCCCC=C12	/	1	/	/	/	/	/	/
CC(c1nc2ccccc2c(=O)[nH]1)N(C)c1ccc2ccccc2c1 (stereo unspecified)	6	20	78*	3	87*	74*	12	22
Fc1ccc(C2Nc3cccc4cccc(c34)N2)cc1	/	-5	10	-6	41*	19	13	8
COc1ccc(CN2CCN(C(=O)CCC(=O)Nc3nnc(C4CCCCC4)s3)CC2)cc1F	/	-9	-5	-1	-1	5	/	/
Cc1ccc(N(CC(=O)NCc2ccco2)C(=O)CNS(=O)(=O)c2ccccc2)c(C)c1	/	3	-3	1	42*	6	3	-15
O=C1c2c(O)cccc2C(C2OC(CO)[C@@H](O)[C@H](O)[C@H]2O)c2cc(CO)cc(O)c21 (stereo partly specified)	/	8	5	/	1	11	/	/
O=C(CC1Nc2ccccc2NC1=O)c1ccccc1 (stereo unspecified)	0	/	-25	?	46*	15	-11	-21
CC1C2C(C)N(C)C(=O)N(C)C2N(C)C(=O)N1C (stereo unspecified)	65*	7	41*	-40*	85*	81*	74*	90*
COc1cc(Cl)ccc1OCc1cc(C(=O)N2CCCCCCC2)no1	/	4	-7	/	84*	3	5	8
O=C(Nc1ccc2c(c1)nc1n2CCN(C2CCCCC2)C1)NC1CCCCC1	83*	/	28	-8	67*	57*	44*	54*
